KB-V1 cytotox: qHTS assay for MDR1-selective chemotherapeutics: Primary screen using the drug-selected MDR subline cells KB-V1 | AID 1347076, 2019 | 400,000 compounds, 3.4% hits | KB-V1 MDR cells viability, CellTiter-Glo, 72 h | Potency, µM (titrated, usually from 46.1 µM), most hits filed as cytotoxic; also: potency is read from the fitted curve at half-maximal effect; nearly all actives have a fitted effect of over 60% in size
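KB-V1 MDR subline cells in DMEM (phenol-red free, 10% FBS) exposed to compounds in qHTS concentration series for 72 h at 37 degrees C. Viability read by CellTiter-Glo luminescence; concentration-effect curves fitted after normalization and correction.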
KB-3-1 tox: qHTS assay for MDR1-selective chemotherapeutics: Primary screen using the parental adenocarcinoma cell KB-3-1; 400,000 compounds, 1.4% hits; KB-3-1 viability, CellTiter-Glo ATP luminescence, 72 h; Potency, µM (series often up to 46.1 µM), usual class: cytotoxic; AID 1347075, 2019; also: potency is read from the fitted curve at half-maximal effect; nearly all actives have a fitted effect of over 60% in size
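72 h, 37 °C compound treatment of KB-3-1 parental cells; CellTiter-Glo added, 10 min, luminescence read. Data corrected against DMSO-only plates and normalized before curve fitting.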
A549 tox: Nrf2 qHTS screen for inhibitors: counterscreen for cytotoxicity; A549 ARE-Fluc cells, CellTiter-Fluor viability, 18-24 h; Potency, µM (titrated, usually from 46 µM), inactives show at the highest dose activity change, negative = cytotoxicity, most hits filed as inhibitors; 390,000 compounds, 0.16% hits; AID 504648, 2011; also: potency is read from the fitted curve at half-maximal effect
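Cytotoxicity counterscreen: CellTiter-Fluor fluorescence was measured in A549 ARE_Fluc cells after 18-24 h of compound exposure in a concentration series. The subsequent BugLite luminescent read reports ARE-luciferase activity.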
PI4K2A block: qHTS for small molecular inhibitors of PI4K2A; Phosphatidylinositol 4-kinase type 2-alpha (Homo sapiens), Q9BTU6; purified PI4K2A, ADP-Glo luminescence, 1 h; active compounds read low; activity change, negative = inhibition, % at 76.9 µM; 420,000 compounds, 0.13% hits; AID 1346378, 2018; in the data active = activity change below about -50%; inconclusive = mostly about -30% to -49%;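 also: -100% = wells without enzyme as full effect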
Target sequence (Q9BTU6 whole entry, looked up): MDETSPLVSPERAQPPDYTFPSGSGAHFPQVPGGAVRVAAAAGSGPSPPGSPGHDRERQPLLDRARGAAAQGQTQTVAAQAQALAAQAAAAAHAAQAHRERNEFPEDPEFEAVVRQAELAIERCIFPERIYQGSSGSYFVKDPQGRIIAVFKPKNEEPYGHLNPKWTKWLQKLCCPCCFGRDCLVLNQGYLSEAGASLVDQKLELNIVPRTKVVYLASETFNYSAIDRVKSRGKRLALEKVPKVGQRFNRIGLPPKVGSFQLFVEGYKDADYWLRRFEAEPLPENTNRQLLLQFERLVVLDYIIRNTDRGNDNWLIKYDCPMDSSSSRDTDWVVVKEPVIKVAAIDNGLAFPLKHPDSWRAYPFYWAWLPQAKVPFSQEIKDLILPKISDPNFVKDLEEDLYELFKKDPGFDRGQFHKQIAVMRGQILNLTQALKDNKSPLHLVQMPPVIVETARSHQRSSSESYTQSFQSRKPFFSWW
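In this quantitative HTS, ADP production by PI4K2A was quantified luminescently after 1 h at ambient temperature; 100 microM adenosine served as plate-quality control.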
Giardia killer: Small Molecules that selectively kill Giardia lamblia: qHTS. activity change, % at 7.66 µM, hits read low. 340,000 compounds, 0.15% hits. Giardia lamblia trophozoite viability. AID 540267, 2011; in the data active = activity change below about -80%; inconclusive = between about -30% and that limit;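 also: parasites exposed to compound for two days anaerobically before the ATP read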
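Anaerobic 48 hrs incubation at 37 deg C of 100 trophozoites/well with test compounds; ATPLite 1-Step luminescence, 15-30 min RT, reports cellular ATP as viability.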
Nrf2 block: Nrf2 qHTS screen for inhibitors; 360,000 compounds, 2.1% hits; AID 504444, 2011; A549 ARE-Fluc reporter, luciferase luminescence, 18-24 h; Potency, µM (highest dose often 46 µM), for inactives: at the top dose activity change, negative = inhibition, actives largely listed as inhibitors; also: potency is read from the fitted curve at half-maximal effect; nearly all actives have a fitted effect of over 60% in size
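Nrf2 function is reported as luminescence of an ARE-controlled luciferase in A549 cells. Compounds were tested at several concentrations, and a CellTiter-Fluor read on the same wells flagged cytotoxicity.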
* = called active by the depositor; i = inactive; ? = inconclusive; . = not tested or not shown. Compounds with a hit are over-represented: about 5.7% of the library has one in this group of screens. Unless noted, calls follow the shape of the dose curve; as a rule, active = well fitted curve in the direction sought with a large enough effect; inconclusive = small, poorly fitted or top-dose-only effect, or another doubt; inactive = no such curve, though single readings can be large; an effect the other way counts as inactive or inconclusive. Unless noted, % is scaled to controls: 0 for no effect and ±100 for the full control effect.

SMILES | KB-V1 cytotox | KB-3-1 tox | A549 tox | PI4K2A block | Giardia killer | Nrf2 block
C[n+]1ccccc1/C=C/c1ccccc1Cl | i | ? | -11.0% | -4.0 | -3.4 | 26.4%
Cc1cc(N2CCOCC2)c(F)cc1C(=O)c1ccccc1 | 18.4µM* | i | 4.2% | 0.0 | -5.6 | ?
NC1=NC2(CCCCC2)N=C(Nc2ccc(Br)cc2)N1 | i | 23.1µM* | -0.1% | -2.5 | -16.0 | 1.9%
COCCNc1nc(CSc2ccccc2)nc2sc(C)c(C)c12 | 10.3µM* | i | 12.2% | 3.6 | ? | -21.9%
O=[N+]([O-])c1cccn2cc(-c3ccc(Br)cc3)nc12 | i | ? | -6.2% | -1.0 | -98.9* | ?
COc1cccc(C2c3c(ncn(Cc4cccs4)c3=N)Oc3ccc4ccccc4c32)c1 (stereo not given) | . | . | -2.8% | . | . | -3.0%
N#Cc1c(NC(=O)c2ccccc2)sc2c1CCC2 | 4.61µM* | 16.4µM* | -22.9% | -1.6 | -10.1 | 8.1%
CC(C)(C)C(=O)OC12CCCN(C1)/C(=C/c1ccc(C#N)cc1)C2 (stereo not given) | . | . | . | 3.0 | . | .
CC(C)(C)OC(=O)NCc1ccc(CNC(=O)c2nc[nH]c2C(=O)N2CCN(C(=O)OC(C)(C)C)CC2)cc1 | i | ? | -20.6% | -2.0 | 6.1 | 25.9µM*
O=C(Nc1ccc(Cl)cc1)C1CCN(c2nc3ccccc3n3cccc23)CC1 | . | . | -3.9% | -7.9 | . | -2.6%
CCC1(c2ccc(F)cc2)NC(=O)N(CC(=O)NC2CCCC(C)C2C)C1=O (stereo not given) | 16.4µM* | i | -6.7% | 5.3 | -2.0 | 12.1%
O=C(CSc1nnc(CNc2ccc(F)cc2)o1)N1c2ccccc2Sc2ccccc21 | 3.26µM* | ? | -19.2% | -2.5 | 3.0 | ?
COc1ccc(CN2C(C(=O)NC3CCCC3)CSCCS2(=O)=O)cc1 (stereo not given) | . | . | . | -0.8 | . | .
O=C(N/N=C/c1ccco1)c1cc(-c2cccc(Br)c2)nc2ccccc12 | ? | ? | ? | 1.7 | -6.2 | ?
Cc1ccc2[nH]c(=O)c(CN(Cc3ccco3)C(=O)c3ccncc3)cc2c1 | ? | 11.6µM* | 0.1% | -1.8 | -16.8 | 22.6%
Cc1nnc(SCC(=O)N(C)CC(=O)Nc2ccccc2Cl)s1 | i | i | 0.7% | -15.1 | 4.8 | -5.3%
COc1ccc(C(C)=O)cc1CSc1nnc(-c2ccc(Cl)cc2)n1-c1ccccc1 | 14.6µM* | ? | -26.2% | -6.3 | -1.8 | ?
COc1cc(S(=O)(=O)N2CCCC3(CCCCC3)C2)ccc1-n1cnnn1 | 20.6µM* | i | 12.1% | 6.5 | -1.8 | -18.1%
COc1ccc(C(=O)N=c2sc3c(C)ccc(OC)c3n2C)cc1 | 5.8µM* | 9.2µM* | -1.6% | 0.1 | ? | ?
COc1ccc(S(=O)(=O)N2N=C(C)Oc3ccccc3C2=O)cc1 | 3.66µM* | 4.61µM* | ? | 5.1 | -2.2 | -19.0%
O=C(N1CCc2ccc(S(=O)(=O)N3CCN(S(=O)(=O)c4ccc5c(c4)OCCO5)CC3)cc2C1)C(F)(F)F | . | . | -2.1% | . | . | 16.9%
CO/N=C/NC(=O)Cc1cn(-c2ncc(C(F)(F)F)cc2Cl)c2ccccc12 | 13µM* | ? | 6.2% | 7.7 | -10.0 | .
O=C(N1CCc2cc([S+](=O)([O-])N3CCN([S+](=O)([O-])c4c(F)cccc4F)CC3)ccc2C1)C(F)(F)F | . | . | 2.4% | . | . | 11.0%
Cc1ccc2nc(SCC(=O)Nc3ccc(C)c([N+](=O)[O-])c3)[nH]c2c1 | i | i | -0.1% | -1.0 | -4.8 | -24.8%
CCN(C(=O)c1ccco1)c1nc(CC(=O)Nc2ccc(Cl)cc2)cs1 | 16.4µM* | i | -16.9% | -6.9 | 7.1 | ?
SMILES | KB-V1 cytotox | KB-3-1 tox | A549 tox | PI4K2A block | Giardia killer | Nrf2 block
c1ccc2c(c1)Nc1cc3ccccc3cc1S2 | i | i | 5.2% | 3.9 | -20.9 | ?
O=C(C[n+]1c(Cl)cc(Cl)c2ccccc21)c1ccccc1 | i | i | . | . | . | .
Cc1ccc(N(Cc2ccccc2)C(=O)c2cc(S(=O)(=O)N3CCOCC3)ccc2F)cc1 | 9.2µM* | i | -4.3% | 6.6 | -4.5 | -10.1%
CC(C)N(Cc1nc(-c2ccc(Cl)cc2)no1)C(=O)/C=C/c1ccccc1 | 16.4µM* | i | ? | 1.0 | 5.2 | ?
Cc1ccc(C(=O)C(C(=O)/C=C/c2ccccc2)=C2SCCCS2)cc1 | i | 8.2µM* | ? | -7.8 | 4.4 | 25.9µM*
CC(C)(C)c1ccc(S(=O)(=O)N2CCC(c3cn4ccccc4n3)CC2)cc1 | . | . | . | -0.8 | . | .
CCN(CC)c1ccc(C(=O)NCc2ccc3c(c2)CCN3C(=O)c2ccc(F)cc2)cc1 | ? | 14.6µM* | -8.0% | -5.2 | . | .
C[C@@H](Nc1nc(Cl)nc2nc[nH]c12)c1ccccc1 | i | i | 4.1% | . | -21.1 | ?
CC(C)=CCC1C(=O)N(c2ccccc2)N(c2ccccc2)C1=O | . | . | . | -2.0 | . | .
CCOC(=O)c1cnc(-n2nc(C)cc2C)nc1Nc1ccc(OC)cc1 | i | i | . | -0.4 | -0.2 | ?
CCn1c(=N)n(CC(=O)c2ccc(OC)c(OC)c2)c2ccccc21 | 13µM* | i | -12.6% | 9.6 | 3.8 | .
CCOC1=C2CN(S(=O)(=O)c3ccc(C)cc3)[C@H](c3ccc(CC)cc3)C[C@@H]2N(S(=O)(=O)c2ccc(C)cc2)[C@H](c2ccccc2)C1 | i | i | . | 3.7 | . | .
Cc1ccc(C(=O)OC(C)C(=O)NC2CCCCC2C)s1 (stereo not given) | 20.6µM* | i | -4.6% | 1.6 | -8.2 | ?
COCCCNC(=O)C[C@@H]1C[C@@]2(C(=O)OC)CC(C)(C)CC=C2N(Cc2cccc3ccccc23)C1=O | ? | i | . | -3.9 | . | .
O=C(c1ccc(S(=O)(=O)N2CCOCC2)cc1)N1CCN(c2ccc(F)cc2)CC1 | i | i | 0.7% | 8.3 | -7.3 | -4.1%
O=S(=O)(c1ccc(N2CCN(S(=O)(=O)c3ccccc3)CC2)nc1)N1CCCC1 | i | i | 6.6% | -2.6 | 5.5 | -23.2%
CCN1CCOC(=O)C1CC(=O)Nc1cc(C)cc(C)c1 (stereo not given) | ? | i | -13.3% | -1.5 | . | -21.4%
Cc1nc(C2CCCCC2)c(-c2ccc(S(N)(=O)=O)c(F)c2)o1 | . | . | . | -3.9 | . | .
N#Cc1ccc(-c2nc3ccc(Br)cn3c2Cc2ccccc2)cc1 | i | 20.6µM* | . | -7.2 | . | .
